The text below walks through data of PubChem BioAssay.

In experiment [1] the test system is Plasmodium falciparum Sir2 (PF13_0152, Sir2A). Briefly: Plasmodium falciparum Sir2A binding compounds – biochemical, small-molecule microarray, 635 nm fluorescence, primary screen (AID 1098).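 Note: score merges spot fluorescence intensity with its signal-to-noise ratio.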 As to conditions: fluorescence 635 nm, higher = more signal.
Experiment [2] in a line: probe aDKK1 binding to arrayed compounds – biochemical, biotinylated probe, 635/667 nm fluorescence, primary screen (AID 1099).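 Note: score merges 667nm spot fluorescence with signal to noise across triplicate slides.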 Particulars: small-molecule microarray, higher = more signal.
Experiment [3] is described as follows: probe aCHRDL2 binding to arrayed compounds – biochemical, biotinylated probe, 635/667 nm fluorescence, primary screen (AID 1100). As to conditions: small-molecule microarray, higher = more signal.
Experiment [4] can be described thus: change in splice reporter luminescence, either direction, cell-based, HEK293, spliceosome inhibition project, primary screen (AID 1101).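 Note: HEK293 cells carrying a splicing-competent luciferase reporter gene; test concentration not given here.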 Particulars: HEK293 splicing luciferase reporter, 24 h, higher = more signal, called active from +8 up or from −8 down. (In general: A reporter such as luciferase makes a cellular process visible.)
Experiment [5] addresses Fibroblast growth factor 10 (Homo sapiens) (UniProt O15520). In words: compounds binding fibroblast growth factor 10 – biochemical, small-molecule microarray, 635 nm fluorescence, primary screen (AID 1102). Particulars: FGF10 binding, fluorescence 635 nm, higher = more signal.
Experiment [6] has as its system glycogen synthase kinase-3 (GSK3A per assay name; protocol says GSK3B). In words: compounds binding glycogen synthase kinase-3 – biochemical, small-molecule microarray, 635 nm fluorescence, GSK3A, primary screen (AID 1103). Note: the record names both GSK3A and GSK3B. As to conditions: fluorescence 635 nm, higher = more signal.
Experiment [7] addresses Epidermal growth factor receptor (Homo sapiens) (UniProt P00533). In words: compounds binding epidermal growth factor receptor – biochemical, small-molecule microarray, 635 nm fluorescence, primary screen (AID 1104).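 Note: score merges 667 nm emission intensity with spot signal to noise over triplicate slides.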 As to conditions: EGFR binding, higher = more signal.
The target of experiment [8] is Follistatin-related protein 3 (Homo sapiens) (UniProt O95633). In words: compounds binding follistatin-related protein 3 – biochemical, small-molecule microarray, 635 nm fluorescence, primary screen (AID 1105).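 Note: score merges emission near 667 nm and signal to noise per printed spot across three slides.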 As to conditions: FSTL3 binding, higher = more signal.
The target in experiment [9] is Dickkopf-related protein 1 (Homo sapiens) (UniProt O94907). Briefly: small molecules binding DKK1 protein – biochemical, small-molecule microarray, 635 nm fluorescence scan, primary screen (AID 1106).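 Note: score merges emission near 667 nm with signal to noise over three replicate slides.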 As to conditions: higher = more signal.
The test system of experiment [10] is Inhibin beta A chain (activin A). In words: small molecules binding activin A – biochemical, small-molecule microarray, 635 nm fluorescence scan, primary screen (AID 1107).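 Note: mouse activin A protein probed at 4.33 µg/mL on printed slides; score merges bound-protein fluorescence near 667 nm with spot signal-to-noise.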 Particulars: INHBA, higher = more signal.
Experiment [11] relates to Human papillomavirus type 1a protein E7 (residues 44-93). Briefly: small molecules binding HPV E7 44-93 – biochemical, small-molecule microarray, residues 44-93, 635 nm fluorescence, primary screen (AID 1108).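 Note: E7 fragment applied at 1 µg/mL in TBST for 1 h at 4 C; score combines spot fluorescence with its signal to noise ratio.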 As to conditions: fluorescence 635 nm, higher = more signal.
A short description of experiment [12]: hepatitis C replication reporter changes, two-sided – Huh7 cells, luciferase reporter, HCV replication inhibitor project, primary screen (AID 1109).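 Note: huh7 hepatoma cells harbouring a luciferase neomycin HCV replicon reporter; luciferase luminescence as measure of HCV replicon replication; test concentration not given here.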 As to conditions: Huh7 HCV replicon luciferase reporter, 48 h; higher = more signal.
For experiment [13], the target named is Left-right determination factor 2 (Homo sapiens) (UniProt O00292). In words: small molecules binding LEFTY2 protein – biochemical, small-molecule microarray, 635 nm fluorescence scan, primary screen (AID 1110). As to conditions: higher = more signal.
The target in experiment [14] is Calmodulin-1 (Homo sapiens) (UniProt P0DP23). In words: small molecules binding calmodulin-1 with EGTA – biochemical, small-molecule microarray, Cy5-labelled CALM1, profiling panel (AID 1111).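 Note: labelled calmodulin applied in Tris saline Tween buffer holding calcium plus EGTA and DTT.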 Particulars: Cy5-CALM1 binding fluorescence, higher = more signal.
Experiment [15] has the same target. Briefly: small molecules binding Ca-loaded calmodulin-1 – biochemical, small-molecule microarray, Cy5-labelled CALM1, plus calcium, artefact control for SMM control-protein annotation, profiling panel (AID 1112).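 Note: score merges spot fluorescence with signal to noise from triplicate slides.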 Particulars: Cy5-CALM1 binding fluorescence, higher = more signal.
Experiment [16] is described as follows: probe aWnt5a binding to arrayed compounds – biochemical, biotinylated probe, 635/667 nm fluorescence, primary screen (AID 1113).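 Note: score merges 667 nm fluorescence intensity with signal-to-noise per printed feature.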 Particulars: small-molecule microarray, higher = more signal.
A short description of experiment [17]: probe aShh binding to arrayed compounds – biochemical, biotinylated probe, 635/667 nm fluorescence, primary screen (AID 1114).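 Note: probe is biotin-labelled aShh protein from a stem cell growth factor screen; measures binding of labelled protein to compounds printed on the slide; score merges feature fluorescence at 667 nm with signal-to-noise.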 Particulars: small-molecule microarray, higher = more signal.
Experiment [18] is described as follows: probe aNog binding to arrayed compounds – biochemical, biotinylated probe, 635/667 nm fluorescence, primary screen (AID 1115).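 Note: probe is biotinylated aNog protein used at 0.15 µg/mL for 1 h at 4 C; z-score combines 667 nm fluorescence of each spot with its signal to noise.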 Particulars: small-molecule microarray, higher = more signal.
Experiment [19] has as its target Torsin-1A-interacting protein 1 (Homo sapiens) (UniProt Q5JTV8). In words: compound microarray binding of lysate hLAP1 – cell lysate, small-molecule microarray, COS7 lysate, 635/667 nm fluorescence, primary screen (AID 1116). Particulars: 635 nm fluorescence, higher = more signal.
The target in experiment [20] is Alpha-bungarotoxin (Bungarus multicinctus) (UniProt P60615). In words: compounds binding labelled alpha-BTX control protein – biochemical, small-molecule microarray, Alexa647 label, 635/667 nm fluorescence, artefact control for SMM control protein annotation, profiling panel (AID 1117). Particulars: alpha-BTX-A647 binding fluorescence, higher = more signal.

Calls of active or inactive are those of the source.

Fibroblast growth factor 10 (Homo sapiens), sequence (O15520 whole entry, looked up): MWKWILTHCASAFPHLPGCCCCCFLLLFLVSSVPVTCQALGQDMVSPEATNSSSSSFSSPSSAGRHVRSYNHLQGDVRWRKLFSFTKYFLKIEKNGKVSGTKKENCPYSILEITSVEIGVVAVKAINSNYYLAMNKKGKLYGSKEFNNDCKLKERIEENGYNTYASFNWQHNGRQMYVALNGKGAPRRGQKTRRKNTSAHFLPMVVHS
Dickkopf-related protein 1 (Homo sapiens), sequence (O94907 whole entry, looked up): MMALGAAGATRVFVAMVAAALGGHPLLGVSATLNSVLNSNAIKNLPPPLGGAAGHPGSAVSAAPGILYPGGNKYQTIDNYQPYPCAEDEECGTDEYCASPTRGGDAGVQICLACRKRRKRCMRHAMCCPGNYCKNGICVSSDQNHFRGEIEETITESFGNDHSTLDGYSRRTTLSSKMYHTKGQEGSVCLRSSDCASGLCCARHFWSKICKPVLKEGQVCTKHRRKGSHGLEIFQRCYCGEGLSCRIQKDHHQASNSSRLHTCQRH
Left-right determination factor 2 (Homo sapiens), sequence (O00292 whole entry, looked up): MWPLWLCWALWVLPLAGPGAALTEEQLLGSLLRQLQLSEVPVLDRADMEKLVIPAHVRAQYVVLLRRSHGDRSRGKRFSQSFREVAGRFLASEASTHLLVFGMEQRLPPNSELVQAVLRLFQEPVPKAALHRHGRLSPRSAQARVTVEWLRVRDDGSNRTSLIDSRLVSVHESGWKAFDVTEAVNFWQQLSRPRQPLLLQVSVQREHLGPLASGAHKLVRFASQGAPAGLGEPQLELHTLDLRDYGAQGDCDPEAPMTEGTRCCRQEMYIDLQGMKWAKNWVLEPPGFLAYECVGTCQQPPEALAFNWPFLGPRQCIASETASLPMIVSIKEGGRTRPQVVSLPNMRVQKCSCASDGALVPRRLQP
Alpha-bungarotoxin (Bungarus multicinctus), sequence (P60615 whole entry, looked up): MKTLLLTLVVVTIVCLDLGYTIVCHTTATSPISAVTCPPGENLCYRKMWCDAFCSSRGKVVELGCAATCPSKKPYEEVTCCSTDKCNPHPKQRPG
Torsin-1A-interacting protein 1 (Homo sapiens), sequence (Q5JTV8 whole entry, looked up): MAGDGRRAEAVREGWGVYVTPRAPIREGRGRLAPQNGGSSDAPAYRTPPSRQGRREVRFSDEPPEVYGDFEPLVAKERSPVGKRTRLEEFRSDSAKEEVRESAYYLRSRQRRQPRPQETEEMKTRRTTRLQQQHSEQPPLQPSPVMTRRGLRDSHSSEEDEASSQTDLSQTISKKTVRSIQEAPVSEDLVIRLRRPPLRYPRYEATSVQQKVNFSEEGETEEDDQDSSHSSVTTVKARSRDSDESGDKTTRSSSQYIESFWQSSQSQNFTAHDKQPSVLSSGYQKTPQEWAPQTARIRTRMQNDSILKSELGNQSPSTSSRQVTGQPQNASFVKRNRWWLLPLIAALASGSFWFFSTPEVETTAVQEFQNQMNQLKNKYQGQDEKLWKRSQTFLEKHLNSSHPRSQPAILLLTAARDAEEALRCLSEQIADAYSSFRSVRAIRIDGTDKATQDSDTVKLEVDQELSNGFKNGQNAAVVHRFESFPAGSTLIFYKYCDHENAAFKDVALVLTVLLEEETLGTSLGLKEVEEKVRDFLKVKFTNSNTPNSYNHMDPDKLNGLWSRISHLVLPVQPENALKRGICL
Epidermal growth factor receptor (Homo sapiens), sequence (P00533 whole entry, looked up): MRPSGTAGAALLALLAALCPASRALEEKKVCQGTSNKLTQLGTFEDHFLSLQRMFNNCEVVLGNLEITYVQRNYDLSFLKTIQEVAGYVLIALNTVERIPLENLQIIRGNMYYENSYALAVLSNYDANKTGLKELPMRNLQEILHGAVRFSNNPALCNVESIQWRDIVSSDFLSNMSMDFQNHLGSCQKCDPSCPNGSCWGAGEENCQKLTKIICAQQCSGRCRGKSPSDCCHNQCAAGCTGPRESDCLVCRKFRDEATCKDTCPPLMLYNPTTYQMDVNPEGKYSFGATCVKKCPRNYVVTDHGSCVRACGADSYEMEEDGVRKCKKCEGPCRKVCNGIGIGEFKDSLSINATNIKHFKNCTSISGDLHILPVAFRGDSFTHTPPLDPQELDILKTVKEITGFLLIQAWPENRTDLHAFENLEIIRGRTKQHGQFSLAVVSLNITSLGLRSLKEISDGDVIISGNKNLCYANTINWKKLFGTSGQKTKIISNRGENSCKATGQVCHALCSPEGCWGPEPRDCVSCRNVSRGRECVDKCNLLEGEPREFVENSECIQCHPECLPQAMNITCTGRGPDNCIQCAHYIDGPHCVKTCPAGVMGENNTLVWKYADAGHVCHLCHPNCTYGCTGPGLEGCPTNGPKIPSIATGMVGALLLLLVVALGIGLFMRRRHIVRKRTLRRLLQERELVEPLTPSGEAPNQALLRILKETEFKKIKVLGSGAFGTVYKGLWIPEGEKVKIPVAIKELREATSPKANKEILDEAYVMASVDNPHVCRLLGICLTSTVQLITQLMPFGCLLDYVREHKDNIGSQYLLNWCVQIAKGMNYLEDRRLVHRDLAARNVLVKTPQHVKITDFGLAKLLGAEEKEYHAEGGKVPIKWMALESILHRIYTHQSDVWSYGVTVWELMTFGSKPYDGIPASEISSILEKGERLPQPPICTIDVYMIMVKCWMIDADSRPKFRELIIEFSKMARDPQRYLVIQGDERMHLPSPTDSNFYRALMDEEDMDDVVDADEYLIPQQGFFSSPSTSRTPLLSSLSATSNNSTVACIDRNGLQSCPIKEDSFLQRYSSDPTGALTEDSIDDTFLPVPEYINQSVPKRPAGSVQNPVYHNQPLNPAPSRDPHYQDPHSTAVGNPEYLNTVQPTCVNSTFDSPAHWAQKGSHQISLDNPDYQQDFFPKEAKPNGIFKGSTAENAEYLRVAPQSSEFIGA
Follistatin-related protein 3 (Homo sapiens), sequence (O95633 whole entry, looked up): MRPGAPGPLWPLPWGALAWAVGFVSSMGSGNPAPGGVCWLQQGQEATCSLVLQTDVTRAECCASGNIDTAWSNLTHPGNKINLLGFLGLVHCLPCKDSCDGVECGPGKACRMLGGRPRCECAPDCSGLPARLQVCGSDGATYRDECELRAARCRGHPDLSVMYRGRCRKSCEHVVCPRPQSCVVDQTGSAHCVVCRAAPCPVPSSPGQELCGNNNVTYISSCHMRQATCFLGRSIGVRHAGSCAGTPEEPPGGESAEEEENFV

On to `O=C1C2C=CC(C(O)c3ccc(F)cc3)N(Nc3ccccc3)C2C(=O)N1c1ccccc1` (stereo not given), for which the composite z-score in experiment [1] was 1.44; in experiment [2], 1.05; in experiment [3] it was 0.794; in experiment [5] it was -0.0653; in [6], -0.0052; in [7], -0.296. The composite z-score is -0.216 in [8]; -0.954 in [9]; 1.46 in [10]; 1.42 in experiment [11]; -0.238 in experiment [13]; 0.691 in [14]. Further, the composite z-score in experiment [15] was 0.619; in experiment [16], 0.0597; in experiment [17], -0.289; in experiment [18], 0.195; in experiment [19], 0.691; in experiment [20], 1.97. For the same compound, the z-score in experiment [4] is 0.444 (inactive); in experiment [12], -0.379.

As to `CCOC(=O)C1=CC[C@@H](c2ccccc2)N(S(=O)(=O)c2ccc(C)cc2)[C@H]1C(=O)OCC`, the composite z-score was -0.0664 in experiment [1]; 0.955 in [2]; 1.02 in experiment [3]; 0.605 in [5]; 1.13 in experiment [6]; 0.117 in experiment [7]. Moreover, the composite z-score is 0.533 in [8]; -0.249 in [9]; 1.04 in [10]; 0.841 in [11]; -0.0319 in experiment [13]; 0.784 in [14]. The composite z-score worked out at 0.289 in experiment [15]; 0.177 in experiment [16]; 0.77 in [17]; 0.137 in experiment [18]; 0.962 in experiment [19]; 0.384 in experiment [20]. Besides, the z-score is -0.287 (inactive) in [4] and -3.08 in experiment [12].

Regarding `CS(=O)(=O)CCOC(=O)C1=CC(c2ccc(CO)cc2)=CC(C2CC2)N(Cc2cc3c(cc2Br)OCO3)C=C1C(=O)OCCS(C)(=O)=O` (stereo not given), the composite z-score in experiment [1] was determined as 0.848; in experiment [2], 0.296; in experiment [3], 0.351; in experiment [5], 1.08; in experiment [6] it was 1.18; in [7], 0.425. For the same compound, the composite z-score in experiment [8] came out at 0.932; in experiment [9], 0.391; in experiment [10], 0.701; in experiment [11], 1.41; in experiment [13], 0.462; in [14], 1.38. Further, the composite z-score in experiment [15] is 0.23; in [16], -0.0124; in experiment [17], 0.171; in experiment [18], 0.446; in experiment [19], 1.18; in experiment [20], 1.77. Further, the z-score in [4] is 0.883 (inactive); in experiment [12], -2.3.

Regarding `COc1ccc([Si](C)(C)[C@@H]2[C@@H](CCn3cc([C@H](O)c4ccccc4)nn3)O[C@]3(C(=O)N(Cc4ccc(N5C(=O)c6cccc7cccc5c67)cc4)c4ccccc43)[C@H]2C)cc1`, the composite z-score was 0.286 in experiment [1]; -0.187 in experiment [2]; -0.0017 in experiment [3]; -0.456 in experiment [5]; -0.513 in experiment [6]; -0.471 in experiment [7]. Further, the composite z-score in experiment [8] is -0.586; in experiment [9], -0.795; in experiment [10] it was -0.409; in experiment [11] it was 0.314; in experiment [13] it was -0.556; in experiment [14], 0.273. Besides, the composite z-score in [15] is 0.702; in experiment [16], -0.154; in experiment [17] it was -0.0904; in experiment [18] it was -0.131; in [19] it was -0.0215; in experiment [20], 0.152. The z-score in experiment [4] was -1.5 (inactive); in experiment [12] it was -2.88.

Regarding `COCCOC(=O)N1C(=O)[C@@]2(c3cc(C#CCNC(N)=O)ccc31)[C@H](c1ccccc1OCCO)N1[C@H](c3ccccc3)[C@H](c3ccccc3)OC(=O)[C@H]1[C@@H]2C(N)=O`, the composite z-score in experiment [1] was found to be 0.806; in [2], 0.117; in [3], 0.106; in experiment [5], 0.848; in experiment [6], 0.786; in experiment [7] it was 0.528. The composite z-score came to 1.26 in experiment [8]; 0.439 in experiment [9]; 0.719 in experiment [10]; 1.18 in experiment [11]; 0.54 in [13]; 0.451 in experiment [14]. Further, the composite z-score in experiment [15] is 0.664; in experiment [16], 0.0253; in experiment [17] it was -0.229; in experiment [18], -0.314; in experiment [19] it was -0.0837; in experiment [20], 1.18. The z-score is -0.265 (inactive) in [4] and -0.733 in experiment [12].

For the compound `COC(=O)c1ccc(C(O)C2C=CC3C(=O)N(c4ccccc4)C(=O)C3N2Nc2ccc(C#N)cc2)o1` (stereo not given), the composite z-score in experiment [1] worked out at 0.969; in [2], 0.51; in experiment [3], 0.669; in experiment [5], 0.989; in experiment [6], 0.137; in [7], 0.219. For the same compound, the composite z-score was 0.311 in experiment [8]; -0.0752 in experiment [9]; 0.961 in experiment [10]; 1.18 in experiment [11]; 0.196 in experiment [13]; -0.118 in [14]. Further, the composite z-score is -0.637 in experiment [15]; 0.0136 in [16]; 0.582 in experiment [17]; 0.363 in experiment [18]; 0.681 in experiment [19]; -0.187 in experiment [20]. Also, the z-score is 1.28 (inactive) in experiment [4] and -0.133 in experiment [12].

`CCCN1C(=O)[C@]2(COC(c3ccc(OCCCO)cc3)=N2)Cc2ccccc21`: the composite z-score in experiment [1] was 1.08; in [2] it was 1.09; in experiment [3], 1.1; in experiment [5], 0.736; in [6], 1; in experiment [7], -0.542. Besides, the composite z-score was 0.378 in [8]; 0.0779 in experiment [9]; 0.854 in [10]; 0.147 in experiment [11]; -0.196 in [13]; 1.11 in [14]. The composite z-score was 0.599 in experiment [15]; -0.0462 in experiment [16]; 0.118 in experiment [17]; 0.705 in experiment [18]; 0.39 in experiment [19]; 1.03 in [20]. The values for the z-score in experiment [4] and in experiment [12] were 0.409 (inactive) and 0.0172, respectively.

For `C=C(COC)/C(=C/C[C@H](OC(=O)c1ccncc1)c1cccc(OCCO)c1)c1cc(C(=O)OC)ccc1OC`, the composite z-score in experiment [1] was 0.901; in experiment [2] it was -0.0771; in experiment [3], 0.195; in [5] it was 0.837; in experiment [6] it was -0.208; in experiment [7], -0.353. In addition, the composite z-score in experiment [8] was 0.0001; in [9], -0.0833; in experiment [10], 0.533; in [11], -1.16; in experiment [13], 0.229; in experiment [14] it was -0.0871. Moreover, the composite z-score in experiment [15] is -0.46; in experiment [16] it was -0.156; in experiment [17], -0.0769; in experiment [18], -0.104; in experiment [19] it was 0.516; in experiment [20] it was 1.29. Also, the z-score was -0.147 (inactive) in experiment [4] and -1.67 in [12].
